# Results from article PMC12864922, “TDP-43 directly inhibits mRNA accumulation in neurites through modulation of mRNA stability”.
# Whole data set: some 9,900 sequences, median “r (bound/input frequency ratio)” near 0.7, cut for the highest 2% near 6.5. This is one part of a sample in which the highest values are shown more often than they occur.
# B1: ENSMUSG00000028439.112|Fam219a|120:124 (ssRNA)
# RNA: GGGAGUUCUACAGUCCGACGAUCGCUUCGAUAUCCGCAUGCUACAAAGGGAUACUGUCUCUCCAUUAGAUAACUCCUUCCACUGUCUCCCUCCCCCGCUUUCUUACUUUCUGAGGGUUGGGAAGGUAAGAUGGGCCUUAGAGAGAAGCCAGGUUUGGGGAUGCAUACACCUGUUCUCACCGGUCUCUAACCAGUGCAUCUGUCUCUCUGCCUCAUCCCCACACCGCCCUGCCACCCCCAGUCUUCUGUCUAUUGGUUCCAGGCUGGAAGCAAGAGAUAAGGCUGGCCUCCUGUGCCCCAUUGCCUCUUGCGGUCGCACUAGUGUGGAAUUCUCGGGUGUCAAGG
# B2: ENSMUSG00000031028.669|Tub (ssRNA)
# RNA: GGGAGUUCUACAGUCCGACGAUCGCUUCGAUAUCCGCAUGCUAAUUUCUCUAGCUGAGAGCACACUUAGCCAGUUUUCACGCCUAGAACAUAUAUGUCGAUUUGCACAUGAUUGUCUUUUCCUAUUUUGGAGUGGUCAGACAUUUUAUUUUUGUUCAAAAUUAUCUGGAGUUUUAGACAAACUUGCAAAACUGUGCUUUUAUUAAGUGACUUUUUGAAUAAACUUUUUGGUAUUCUGAAGCAAAUGUAUUUAUUUAUUGGUAUGUGCAAUGACAAACUUGGUAUUUUCCCAUAAUGACAUUAUCUCUUGCGGUCGCACUAGUGUGGAAUUCUCGGGUGUCAAGG
# B3: ENSMUSG00000061578.833|Ksr2 (ssRNA)
# RNA: GGGAGUUCUACAGUCCGACGAUCGCUUCGAUAUCCGCAUGCUACUCACAGUUUCAAAGGGCUCAGUCCAUAGCUGCCUGACUCUGUGUUUCUAGGCCUUUCUUGAGGCAAGUGUUCAUCAUGAUAGUGUGAGGGUGAGGAGGAGUUUCUUCAUGGCAAACAGGAAGCAAAGAGCAAUACAGGAAAAGGUCAGGGGUGAGAUGUGUCAUUGCCACUUCCUCCAGCUAGGACCUUUGAGCAUCACAUUGUGAAGCCAUCCAGGGACUUGGGGGUUAGGUCAGAGGUAUCAAUACAUCUCCGGAAACUCUUGCGGUCGCACUAGUGUGGAAUUCUCGGGUGUCAAGG
# B4: ENSMUSG00000061578.1468|Ksr2 (ssRNA)
# RNA: GGGAGUUCUACAGUCCGACGAUCGCUUCGAUAUCCGCAUGCUAGAUGAAUGGAUGGGUGAAUGGAUGGAUAGGUAUGUGAAUAAAUGGAUGGAUGGAUGGAUUGAUUUGUGAAUGAAUGGAUGAAUGGAUGGGUAGGUGGGUGGAUGCAUAGGCAAGUAGAUGAAUGAAUAUGUGGGUAGAAGGGUGAGUGGGUGGAUGAAUGGAUGGAUAGGUUGGUAGGUUAAUGUAUUCGUGGAUGGGUGAAUGGAUGGAUGGAUAGAUAGAUGGGAAGGUGGAUGGACAGAUGGAUGGAUGGAUAGAUACUCUUGCGGUCGCACUAGUGUGGAAUUCUCGGGUGUCAAGG
# B5: ENSMUSG00000061578.1472|Ksr2 (ssRNA)
# RNA: GGGAGUUCUACAGUCCGACGAUCGCUUCGAUAUCCGCAUGCUAGAUAGGUAUGUGAAUAAAUGGAUGGAUGGAUGGAUUGAUUUGUGAAUGAAUGGAUGAAUGGAUGGGUAGGUGGGUGGAUGCAUAGGCAAGUAGAUGAAUGAAUAUGUGGGUAGAAGGGUGAGUGGGUGGAUGAAUGGAUGGAUAGGUUGGUAGGUUAAUGUAUUCGUGGAUGGGUGAAUGGAUGGAUGGAUAGAUAGAUGGGAAGGUGGAUGGACAGAUGGAUGGAUGGAUAGAUAGAUGGACAGGUGGUUGGUGGAUAACUCUUGCGGUCGCACUAGUGUGGAAUUCUCGGGUGUCAAGG
# B6: ENSMUSG00000061578.1477|Ksr2 (ssRNA)
# RNA: GGGAGUUCUACAGUCCGACGAUCGCUUCGAUAUCCGCAUGCUAUGGAUUGAUUUGUGAAUGAAUGGAUGAAUGGAUGGGUAGGUGGGUGGAUGCAUAGGCAAGUAGAUGAAUGAAUAUGUGGGUAGAAGGGUGAGUGGGUGGAUGAAUGGAUGGAUAGGUUGGUAGGUUAAUGUAUUCGUGGAUGGGUGAAUGGAUGGAUGGAUAGAUAGAUGGGAAGGUGGAUGGACAGAUGGAUGGAUGGAUAGAUAGAUGGACAGGUGGUUGGUGGAUAAAUGAGUGAAUGAUUAUGUUGAUAGAUAUGUCUCUUGCGGUCGCACUAGUGUGGAAUUCUCGGGUGUCAAGG
# B7: ENSMUSG00000061578.1466|Ksr2 (ssRNA)
# RNA: GGGAGUUCUACAGUCCGACGAUCGCUUCGAUAUCCGCAUGCUAUAUGAAUGAAUGGAUGAAUGGAUGGGUGAAUGGAUGGAUAGGUAUGUGAAUAAAUGGAUGGAUGGAUGGAUUGAUUUGUGAAUGAAUGGAUGAAUGGAUGGGUAGGUGGGUGGAUGCAUAGGCAAGUAGAUGAAUGAAUAUGUGGGUAGAAGGGUGAGUGGGUGGAUGAAUGGAUGGAUAGGUUGGUAGGUUAAUGUAUUCGUGGAUGGGUGAAUGGAUGGAUGGAUAGAUAGAUGGGAAGGUGGAUGGACAGAUGGAUGCUCUUGCGGUCGCACUAGUGUGGAAUUCUCGGGUGUCAAGG
# B8: ENSMUSG00000061578.1470|Ksr2 (ssRNA)
# RNA: GGGAGUUCUACAGUCCGACGAUCGCUUCGAUAUCCGCAUGCUAGGUGAAUGGAUGGAUAGGUAUGUGAAUAAAUGGAUGGAUGGAUGGAUUGAUUUGUGAAUGAAUGGAUGAAUGGAUGGGUAGGUGGGUGGAUGCAUAGGCAAGUAGAUGAAUGAAUAUGUGGGUAGAAGGGUGAGUGGGUGGAUGAAUGGAUGGAUAGGUUGGUAGGUUAAUGUAUUCGUGGAUGGGUGAAUGGAUGGAUGGAUAGAUAGAUGGGAAGGUGGAUGGACAGAUGGAUGGAUGGAUAGAUAGAUGGACAGGUGCUCUUGCGGUCGCACUAGUGUGGAAUUCUCGGGUGUCAAGG
# B9: ENSMUSG00000061578.1467|Ksr2 (ssRNA)
# RNA: GGGAGUUCUACAGUCCGACGAUCGCUUCGAUAUCCGCAUGCUAUGAAUGGAUGAAUGGAUGGGUGAAUGGAUGGAUAGGUAUGUGAAUAAAUGGAUGGAUGGAUGGAUUGAUUUGUGAAUGAAUGGAUGAAUGGAUGGGUAGGUGGGUGGAUGCAUAGGCAAGUAGAUGAAUGAAUAUGUGGGUAGAAGGGUGAGUGGGUGGAUGAAUGGAUGGAUAGGUUGGUAGGUUAAUGUAUUCGUGGAUGGGUGAAUGGAUGGAUGGAUAGAUAGAUGGGAAGGUGGAUGGACAGAUGGAUGGAUGGACUCUUGCGGUCGCACUAGUGUGGAAUUCUCGGGUGUCAAGG
# B10: ENSMUSG00000061578.1473|Ksr2 (ssRNA)
# RNA: GGGAGUUCUACAGUCCGACGAUCGCUUCGAUAUCCGCAUGCUAUAUGUGAAUAAAUGGAUGGAUGGAUGGAUUGAUUUGUGAAUGAAUGGAUGAAUGGAUGGGUAGGUGGGUGGAUGCAUAGGCAAGUAGAUGAAUGAAUAUGUGGGUAGAAGGGUGAGUGGGUGGAUGAAUGGAUGGAUAGGUUGGUAGGUUAAUGUAUUCGUGGAUGGGUGAAUGGAUGGAUGGAUAGAUAGAUGGGAAGGUGGAUGGACAGAUGGAUGGAUGGAUAGAUAGAUGGACAGGUGGUUGGUGGAUAAAUGAGUCUCUUGCGGUCGCACUAGUGUGGAAUUCUCGGGUGUCAAGG
# B11: ENSMUSG00000061578.1475|Ksr2 (ssRNA)
# RNA: GGGAGUUCUACAGUCCGACGAUCGCUUCGAUAUCCGCAUGCUAUGGAUGGAUGGAUGGAUUGAUUUGUGAAUGAAUGGAUGAAUGGAUGGGUAGGUGGGUGGAUGCAUAGGCAAGUAGAUGAAUGAAUAUGUGGGUAGAAGGGUGAGUGGGUGGAUGAAUGGAUGGAUAGGUUGGUAGGUUAAUGUAUUCGUGGAUGGGUGAAUGGAUGGAUGGAUAGAUAGAUGGGAAGGUGGAUGGACAGAUGGAUGGAUGGAUAGAUAGAUGGACAGGUGGUUGGUGGAUAAAUGAGUGAAUGAUUAUGUCUCUUGCGGUCGCACUAGUGUGGAAUUCUCGGGUGUCAAGG
# B12: ENSMUSG00000061578.1462|Ksr2 (ssRNA)
# RNA: GGGAGUUCUACAGUCCGACGAUCGCUUCGAUAUCCGCAUGCUAGAUGGGUAGGUGGGUAGAUAGGUAUAUGAAUGAAUGGAUGAAUGGAUGGGUGAAUGGAUGGAUAGGUAUGUGAAUAAAUGGAUGGAUGGAUGGAUUGAUUUGUGAAUGAAUGGAUGAAUGGAUGGGUAGGUGGGUGGAUGCAUAGGCAAGUAGAUGAAUGAAUAUGUGGGUAGAAGGGUGAGUGGGUGGAUGAAUGGAUGGAUAGGUUGGUAGGUUAAUGUAUUCGUGGAUGGGUGAAUGGAUGGAUGGAUAGAUAGAUGCUCUUGCGGUCGCACUAGUGUGGAAUUCUCGGGUGUCAAGG
# B13: ENSMUSG00000061578.1471|Ksr2 (ssRNA)
# RNA: GGGAGUUCUACAGUCCGACGAUCGCUUCGAUAUCCGCAUGCUAUGGAUGGAUAGGUAUGUGAAUAAAUGGAUGGAUGGAUGGAUUGAUUUGUGAAUGAAUGGAUGAAUGGAUGGGUAGGUGGGUGGAUGCAUAGGCAAGUAGAUGAAUGAAUAUGUGGGUAGAAGGGUGAGUGGGUGGAUGAAUGGAUGGAUAGGUUGGUAGGUUAAUGUAUUCGUGGAUGGGUGAAUGGAUGGAUGGAUAGAUAGAUGGGAAGGUGGAUGGACAGAUGGAUGGAUGGAUAGAUAGAUGGACAGGUGGUUGGUCUCUUGCGGUCGCACUAGUGUGGAAUUCUCGGGUGUCAAGG
# B14: ENSMUSG00000061578.1458|Ksr2 (ssRNA)
# RNA: GGGAGUUCUACAGUCCGACGAUCGCUUCGAUAUCCGCAUGCUAGAAUGAAUGGAUGAUGGAUGAAUGGAUGGGUAGGUGGGUAGAUAGGUAUAUGAAUGAAUGGAUGAAUGGAUGGGUGAAUGGAUGGAUAGGUAUGUGAAUAAAUGGAUGGAUGGAUGGAUUGAUUUGUGAAUGAAUGGAUGAAUGGAUGGGUAGGUGGGUGGAUGCAUAGGCAAGUAGAUGAAUGAAUAUGUGGGUAGAAGGGUGAGUGGGUGGAUGAAUGGAUGGAUAGGUUGGUAGGUUAAUGUAUUCGUGGAUGGGUGCUCUUGCGGUCGCACUAGUGUGGAAUUCUCGGGUGUCAAGG
# B15: ENSMUSG00000061578.1460|Ksr2 (ssRNA)
# RNA: GGGAGUUCUACAGUCCGACGAUCGCUUCGAUAUCCGCAUGCUAGAUGGAUGAAUGGAUGGGUAGGUGGGUAGAUAGGUAUAUGAAUGAAUGGAUGAAUGGAUGGGUGAAUGGAUGGAUAGGUAUGUGAAUAAAUGGAUGGAUGGAUGGAUUGAUUUGUGAAUGAAUGGAUGAAUGGAUGGGUAGGUGGGUGGAUGCAUAGGCAAGUAGAUGAAUGAAUAUGUGGGUAGAAGGGUGAGUGGGUGGAUGAAUGGAUGGAUAGGUUGGUAGGUUAAUGUAUUCGUGGAUGGGUGAAUGGAUGGAUGCUCUUGCGGUCGCACUAGUGUGGAAUUCUCGGGUGUCAAGG
# Biological target: TDP-43 (Homo sapiens, UniProt Q13148 1-414)
# Assay: RNA Bind-n-Seq with designed 260-mer pool; 25 mM Tris-HCl, 150 mM KCl, 3 mM MgCl2, BSA (printed 500 mg/mL), 20 units/mL SUPERase IN; pH not stated; 500 nM RNA pool, 1 h, 4 C; TDP-43 5, 50, 500 nM; high values mean tight binding
# Conditions: protein: recombinant; tags: SBP (GST cleaved off with PreScission; pGEX-GST-SBP)
# Procedure, shortened: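 An in vitro-transcribed pool of 260-nt 3′ UTR oligos (500 nM) was incubated for 1 h at 4 °C with recombinant SBP-tagged TDP-43 at 5, 50 or 500 nM held on streptavidin beads. The buffer contained 25 mM Tris-HCl, 150 mM KCl, 3 mM MgCl2, BSA and SUPERase IN. Biotin-eluted bound RNA was sequenced, and binding, R, is each oligo's normalized read abundance in the bound sample over that in input.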
# Chain of TDP-43 (Q13148 whole entry): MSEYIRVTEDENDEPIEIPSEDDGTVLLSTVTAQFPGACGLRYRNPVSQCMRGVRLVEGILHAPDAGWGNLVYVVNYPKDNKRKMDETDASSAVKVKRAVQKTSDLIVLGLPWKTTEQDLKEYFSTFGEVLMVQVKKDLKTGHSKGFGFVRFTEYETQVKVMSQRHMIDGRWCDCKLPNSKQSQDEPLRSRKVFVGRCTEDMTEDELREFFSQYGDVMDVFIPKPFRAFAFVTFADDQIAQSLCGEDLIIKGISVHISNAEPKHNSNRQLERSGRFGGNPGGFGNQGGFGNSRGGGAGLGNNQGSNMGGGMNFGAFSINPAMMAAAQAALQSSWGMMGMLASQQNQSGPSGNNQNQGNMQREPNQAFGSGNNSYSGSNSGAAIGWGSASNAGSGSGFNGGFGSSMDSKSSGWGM
row,Binder,binding signal
1,B1,0.515 R (bound/input frequency ratio)
2,B2,0.0963 R (bound/input frequency ratio)
3,B3,1.23 R (bound/input frequency ratio)
4,B4,14.4 R (bound/input frequency ratio)
5,B5,5.09 R (bound/input frequency ratio)
6,B6,5.58 R (bound/input frequency ratio)
7,B7,5.78 R (bound/input frequency ratio)
8,B8,5.59 R (bound/input frequency ratio)
9,B9,3.46 R (bound/input frequency ratio)
10,B10,9.68 R (bound/input frequency ratio)
11,B11,8.8 R (bound/input frequency ratio)
12,B12,5.83 R (bound/input frequency ratio)
13,B13,6.33 R (bound/input frequency ratio)
14,B14,4.62 R (bound/input frequency ratio)
15,B15,6.72 R (bound/input frequency ratio)
